KLK7 zymogen act – activators of human kallikrein-7 zymogen; P49862; purified proKLK7, EDANS-DABCYL substrate fluorescence; 100% is mature enzyme control, 0% vehicle; activation, % at 7 µM; actives 0.9% (n = 370,000); AID 652039;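 active means activation above the mean of all tested compounds plus 3 SD, computed per campaign excluding outliers beyond control limits, cut at about 13% in these data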
Target sequence (P49862 whole entry, looked up): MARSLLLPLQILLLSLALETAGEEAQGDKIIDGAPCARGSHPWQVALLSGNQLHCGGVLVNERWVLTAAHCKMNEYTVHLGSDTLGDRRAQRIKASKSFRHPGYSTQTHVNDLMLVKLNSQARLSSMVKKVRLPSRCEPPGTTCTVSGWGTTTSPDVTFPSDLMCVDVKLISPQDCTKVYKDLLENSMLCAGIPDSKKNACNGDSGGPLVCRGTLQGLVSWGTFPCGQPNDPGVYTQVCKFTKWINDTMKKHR
ADAM10 inh – inhibitors of human ADAM10; recombinant ADAM10, EDANS/DABCYL FRET peptide cleavage, 3 h; inhibition, % at 7 µM; actives 0.62% (n = 370,000); O14672;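 active means inhibition above a per-campaign cutoff equal to the mean of compounds falling between control-based bounds plus 3 SD, cut at about 20% in these data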;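 further: 0% = DMSO wells while the 100% control is not disclosed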
Target sequence (O14672 214-748 limits assumed): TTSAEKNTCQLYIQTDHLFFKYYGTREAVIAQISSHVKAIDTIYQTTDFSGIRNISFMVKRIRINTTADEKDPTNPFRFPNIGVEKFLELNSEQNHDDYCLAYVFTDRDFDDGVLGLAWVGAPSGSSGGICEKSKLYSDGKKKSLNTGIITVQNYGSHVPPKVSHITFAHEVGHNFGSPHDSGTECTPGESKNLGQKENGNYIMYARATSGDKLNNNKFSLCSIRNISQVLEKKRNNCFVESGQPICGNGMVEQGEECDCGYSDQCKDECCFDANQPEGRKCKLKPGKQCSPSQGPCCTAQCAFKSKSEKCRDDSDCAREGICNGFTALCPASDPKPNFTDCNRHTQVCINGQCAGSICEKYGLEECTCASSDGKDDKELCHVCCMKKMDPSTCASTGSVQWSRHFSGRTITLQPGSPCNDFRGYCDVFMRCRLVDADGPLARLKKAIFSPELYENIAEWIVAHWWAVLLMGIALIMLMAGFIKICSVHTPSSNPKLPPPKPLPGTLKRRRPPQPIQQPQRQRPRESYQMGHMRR
PLC-gamma1 inh – PLC-gamma1 (human) inhibition, primary screen; P19174; purified PLC-gamma1, fluorogenic substrate, fluorescence; inhibition, % at 12.2 µM; actives 0.84% (n = 370,000); in the data active means inhibition above about 9.5%
HGIII-sPLA2 inh – Inhibits HGIII-sPLA2 liposome hydrolysis, primary screen | Q9NZ20 | QFRET BODIPY PC-A2 liposome hydrolysis, fluorescence | inhibition, % at 12.2 µM | actives 0.56% (n = 370,000);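 active means inhibition above mean plus 3 SD of compounds lying within the high and low control bounds, cut at about 19% in these data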;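 further: 0% = median of test compound wells and 100% = no enzyme DMSO wells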
ADAM17 inh – ADAM17 inhibition, QFRET primary screen. actives 0.83% (n = 370,000). inhibition, % at 6.95 µM. P78536. recombinant ADAM17, EDANS/DABCYL FRET peptide cleavage;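 active means inhibition above the mean of compounds lying between control limits plus 3 SD, set per campaign, cut at about 8.5% in these data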;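 further: 0% = DMSO-only wells as the low control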
PLCb3 inh – blocks human PLC-beta3 enzyme activity. Q01970. Purified PLC-beta3, fluorogenic substrate, fluorescence. inhibition, % at 12.2 µM. actives 0.18% (n = 370,000); in the data active means inhibition above about 11%;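 further: 0% = median of compound wells on plate and 100% = full blocker control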
hGIII sPLA2 conf – human GIII-sPLA2 inhibition, confirmation; actives 34% (n = 2,000); shares compounds with HGIII-sPLA2 inh; recombinant hGIII-sPLA2, BODIPY PC-A2 QFRET fluorescence; inhibition, % at 12.2 µM;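 active means mean inhibition across triplicates above the hit cutoff set in the earlier primary screen, cut at about 19% in these data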;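 further: 0% = enzyme with DMSO and 100% = DMSO wells lacking enzyme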
535nm interf – optically interferes with 535nm fluorescence in sPLA2 counter-screen; actives 8.5% (n = 2,000); shares compounds with HGIII-sPLA2 inh; inhibition, % at 12.2 µM; AID 743282; BODIPY FL product fluorescence interference, QFRET;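 active means average inhibition above the solvent-only control mean plus 3 SD, cut at about 6% in these data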;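 further: 0% = DMSO with substrate plus product and 100% = DMSO with substrate alone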
535nm interf DR – counter-screen for HGIII-sPLA2 inhibitors: 535nm fluorescence interference, dose response; shares compounds with HGIII-sPLA2 inh; BODIPY FL product fluorescence interference, cell-free; IC50, µM; 240 tested, under 10 active; AID 743455;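 active means IC50 at or below 10 µM; inactive means IC50 above 10 µM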
The depositor's hits bear a star; i = inactive; x = no result given. Shown are actives, neighbours in structure and some others; about 3.4% of the full set was active somewhere.

SMILES | KLK7 zymogen act | ADAM10 inh | PLC-gamma1 inh | HGIII-sPLA2 inh | ADAM17 inh | PLCb3 inh | hGIII sPLA2 conf | 535nm interf | others
CCCCCCCCN1C(=O)[C@@H](CC(=O)NCc2cccs2)C[C@@]2(C(=O)OC)C1=C[C@H](C1CCCC1)O[C@@H]2C | 0.3 | -6.3 | -1.3 | 0.2 | -3.8 | 1.4 | x | x
COC(=O)c1cc(-c2ccc(F)cc2OCc2ccccc2)c(=O)n2c1CCC2 | 0.3 | 2.2 | 7.4 | 1.8 | -1.7 | 0.1 | x | x
O=C(NNC(=S)NC(=O)c1ccccc1[N+](=O)[O-])c1ccccc1O | -0.5 | -5.9 | 3.3 | 32.2* | -3.6 | 0.3 | 14.0 | -1.7
Cc1ccc(S(=O)(=O)N2CCOCC2)cc1-c1n[nH]c(=S)n1-c1ccccc1 | -0.2 | -14.4 | 5.2 | 23.2* | -0.2 | -6.0 | 10.8 | -1.4
O=C(c1ccc(NC(=S)Nc2ccc(Cl)c(Cl)c2)cc1)N1CCCC1 | 0.7 | -12.6 | 0.7 | 19.5* | -5.2 | -2.6 | 6.4 | -2.8
CCOC(=O)C1=C(C(=O)OCC)C2N(Cc3ccc(Br)cc3)c3ccccc3[C@@]23C[C@@H](C(=O)OC)N(S(=O)(=O)c2ccc(OC)cc2)C3=N1 (some centres not stated) | 0.3 | -11.1 | -14.2 | 3.8 | -5.2 | -20.5 | x | x
FC(F)(F)c1ccc2c(c1)N1CCCC1CN2 (configuration not stated) | 0.8 | -38.2 | -37.6 | 2.0 | -16.2 | -56.1 | x | x
Cc1onc(-c2ccccc2)c1C(=O)NN=Cc1cc(Cl)cc(Cl)c1O | -208.4 | -217.3 | i | 22.2* | -63.1 | i | 17.2 | 10.5*
O=C(Nc1cccc2ccccc12)c1ccc(F)cc1 | -0.4 | 8.3 | -1.0 | 2.2 | 1.0 | 0.0 | x | x
COc1cccc(-c2n[nH]c(=S)n2Cc2ccco2)c1 | -0.6 | 10.8 | 0.6 | 22.6* | -0.2 | -10.2 | 25.0* | 0.5
COc1ccccc1Nc1ccc(Nc2ccccc2OC)nn1 | 0.2 | 3.5 | -3.7 | 2.2 | -1.0 | -2.7 | x | x
CCOC(=O)N1CCN(S(=O)(=O)c2ccc(F)c(C(=O)Nc3ccc(C(C)C)cc3)c2)CC1 | -0.3 | -2.5 | 0.3 | 20.3* | 4.1 | -3.8 | -18.8 | -17.0
Cc1ccc(CNC(=O)[C@@H](Cc2ccccc2)NC(=O)[C@H]2O[C@@H](n3ccc(N)nc3=O)[C@H](O)[C@@H]2O)o1 | 0.6 | -9.3 | 0.5 | 7.0 | -6.5 | -0.3 | x | x
COCCn1c(C)cc(C(=O)COC(=O)c2cncc(Br)c2)c1C | -0.4 | -15.8 | -1.9 | 21.3* | -1.4 | -1.5 | 5.9 | -7.8
Cc1ccc(NC(=S)NNC(=O)c2cnccn2)cc1 | 0.8 | -3.5 | -0.8 | 30.4* | -0.4 | 0.7 | 27.4* | 0.4
O=C(NC(=S)Nc1ccc(N2CCCC2)cc1)c1ccccc1[N+](=O)[O-] | -0.5 | 11.5 | 2.3 | 23.1* | -2.9 | -4.2 | 17.7 | -1.4
c1csc(-c2nnc(NC3CCCCC3)c3ccccc23)c1 | -0.7 | -56.2 | -30.5 | 20.7* | -24.6 | -33.2 | 0.1 | -10.8
C=CC[C@H](CC(=O)NCCO)C(=O)N[C@H](COC(=O)[C@@H](CC=C)CC(=O)OC(C)(C)C)Cc1ccccc1 | 0.6 | -2.4 | 4.9 | 0.6 | -1.4 | 3.5 | x | x
COc1cc(S(=O)(=O)N(Cc2ccco2)C2CCCC2)ccc1-n1cnnn1 | 0.4 | 2.7 | 0.7 | -15.4 | 0.0 | -0.2 | x | x
CC(C)S(=O)(=O)N[C@@H]1c2cc3c(cc2[C@H](c2ccccc2)[C@H]1C)OCO3 | 0.6 | -9.2 | -1.7 | 10.2 | -6.8 | -1.7 | x | x
CCN(CC)CCN1CCn2c3c(c4cc(C)ccc42)CCCC31 (configuration not stated) | 3.9 | -472.7 | -327.7 | 22.7* | -147.7 | -350.9 | 10.4 | -20.0
Cc1ccc(C)c(NC(=S)NNC(=O)c2sccc2C)c1 | 0.5 | 7.6 | 0.6 | 14.0 | 1.7 | 3.4 | x | x
Fc1ccc(NC(=S)NN2CCOCC2)cc1Cl | -0.8 | -1.6 | 1.9 | 24.7* | 0.9 | 1.4 | 1.4 | -0.1
O=C(COC(=O)c1ccccc1[N+](=O)[O-])NC(=O)c1ccccc1 | -0.4 | -12.1 | 0.6 | 21.2* | -4.5 | 1.0 | -0.1 | -6.2
Nc1nc(N2C(=O)C3CC=CCC3C2=O)nn1-c1ccccc1 (configuration not stated) | 0.4 | 4.4 | 2.6 | 0.2 | -0.9 | -0.3 | x | x
SMILES | KLK7 zymogen act | ADAM10 inh | PLC-gamma1 inh | HGIII-sPLA2 inh | ADAM17 inh | PLCb3 inh | hGIII sPLA2 conf | 535nm interf | others
CCN(CCNC(=O)c1ccc(CSc2nc3ccncc3[nH]2)cc1)c1ccccc1 | -0.8 | -6.3 | 2.1 | -26.6 | 0.4 | 2.6 | x | x
C=C(C)CSc1cc(C)c(C#N)c2nc3ccccc3n12 | -5.2 | -385.9 | i | 0.8 | -153.3 | i | x | x
Cc1ccc(N2CCOCC2)c2c1C(=O)c1ccccc1C2=O | 0.1 | 3.2 | -1.5 | 25.5* | -5.2 | 2.6 | 29.2* | -1.1 | 535nm interf DR=>122
O=[N+]([O-])c1ccc(NNS(=O)(=O)c2cc(Cl)ccc2Cl)nc1 | 0.8 | 4.3 | -0.2 | 23.5* | 3.6 | -7.7 | 48.3* | 72.2*
O=C(c1ccccc1)c1ccc(-c2ccc(O)cc2)cc1 | 0.5 | 4.7 | -62.5 | -12.0 | 4.4 | -86.7 | x | x
CNC(=O)CCN(Cc1ccco1)S(=O)(=O)c1ccc(OC)c(OC)c1 | 0.4 | -4.8 | 4.8 | 23.4* | -8.2 | 2.8 | 0.1 | -7.3
COc1ccc(NC(=O)C(c2ccc(OC)cc2)N(C)C(=O)Cc2cccs2)cc1 (configuration not stated) | 0.3 | 1.1 | -0.4 | -11.7 | -1.7 | -0.2 | x | x
O=[N+]([O-])C1=CC=C2C(=NC3(CCCCC3)N2O)C1=NC1CCCCC1 | -0.7 | -16.9 | -0.3 | 19.3* | -2.7 | -5.1 | 25.1* | -2.7
CCOC(=O)[C@@]12CCCC3=C1N(CCC3)C(=O)[C@H]2CC(=O)N1CCOCC1 | 0.3 | 0.8 | -1.0 | 8.1 | -3.5 | 1.3 | x | x
NC(c1csc(NC(=O)c2cccc(OC(F)(F)F)c2)n1)c1ccccc1Cl (configuration not stated) | -2.0 | 6.3 | -1.6 | 36.9* | 0.1 | -9.9 | 24.7* | 0.0
COC(=O)c1sccc1NC(=S)Nc1cc(C)cc(C)c1 | -0.7 | -5.2 | -1.6 | 23.1* | -3.5 | -1.4 | 14.6 | -4.0
Cc1[nH]c2ccc(-c3n[nH]c(=S)n3C)cc2c1C | 0.2 | -6.7 | -3.6 | 21.0* | -2.6 | -3.5 | 26.4* | 3.6
COC(=O)C1CN(Cc2cn(Cc3ccc(C)cc3)nn2)CCS(=O)(=O)N1Cc1ccc(OC)cc1 (configuration not stated) | 0.1 | -0.3 | 3.5 | -2.8 | -0.5 | 3.6 | x | x
O=C(COc1ccc(Br)cc1)NNC(=S)NC(=O)c1ccccc1[N+](=O)[O-] | 0.4 | -1.5 | -6.3 | 23.4* | -0.7 | -4.4 | 42.9* | -14.6
COC(=O)c1sccc1NC(=S)Nc1cccc(F)c1 | 0.2 | -10.4 | 2.7 | 19.3* | 0.5 | -5.0 | 5.4 | 1.3
